From PubChem BioAssay (EPA / NIEHS)
Calls of active or inactive are those of the source. How the source made its calls: active means hit-call score of the fitted dose curve at least 0.9, where 1 is the maximum; inactive means score below 0.9.

Legend:
[1] = read-out: Interferon-gamma inducible Protein 10 (IP10), CXCL10 (gene 3627); assay: BSK_BE3C_IP10: BioMAP Diversity Plus: BE3C Assay for Interferon-gamma inducible Protein 10 (IP10) Biomarker Activity (AID 2283034); conditions: primary human bronchial epithelial cells; actives raise or lower the signal
How it was run: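 IP-10 quantified by ELISA serves as the endpoint. Cells: primary human bronchial epithelium, read 24 h after compound addition. Activity is derived by bidirectional fitting with DMSO as negative control.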

[2] = read-out: Monokine induced gamma interferon (MIG), CXCL9 (gene 4283); assay: BSK_BE3C_MIG: BioMAP Diversity Plus: BE3C Assay for Monokine induced gamma interferon (MIG) Biomarker Activity (AID 2283035); conditions: primary human bronchial epithelial cells; actives raise or lower the signal;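 further: MIG protein measured by ELISA in BE3C cultures after 24 h of dosing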
How it was run: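 hu bronchial epithelial 1° cells, 24 h cpd; MIG by ELISA; bidirectional fit, DMSO = baseline.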

[3] = read-out: Transforming growth factor beta 1 (TGFb1), TGFB1 (gene 7040); assay: BSK_BE3C_TGFb1: BioMAP Diversity Plus: BE3C Assay for Transforming growth factor beta 1 (TGFb1) Biomarker Activity (AID 2283036); conditions: primary human bronchial epithelial cells; actives raise or lower the signal
How it was run: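 Bronchial epithelial primary cells are treated with test chemical, then TGF-b1 is quantified by ELISA after 24 hours. Values derive from bidirectional fitting against DMSO, with cytotoxicity checked by SRB staining in parallel cultures.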

[4] = read-out: Plasminogen activator inhibitor-1 (PAI1), SERPINE1 (gene 5054); assay: BSK_BE3C_PAI1: BioMAP Diversity Plus: BE3C Assay for Plasminogen activator inhibitor-1 (PAI1) Biomarker Activity (AID 2283037); conditions: primary human bronchial epithelial cells; actives raise or lower the signal
How it was run: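 Values derive from bidirectional fitting against DMSO baseline of PAI-1 levels, measured by ELISA in human bronchial epithelial cells 24 h after compound addition.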

[5] = read-out: urokinase plasminogen activator (uPA), PLAU (gene 5328); assay: BSK_BE3C_uPA: BioMAP Diversity Plus: BE3C Assay for urokinase plasminogen activator (uPA) Biomarker Activity (AID 2283038); conditions: primary human bronchial epithelial cells; actives raise or lower the signal;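 further: uPA protein level quantified by ELISA in cell cultures; uPA read one day after compound addition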
How it was run: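 Measured by ELISA: uPA from human primary bronchial epithelial cells 24 h after chemical treatment. Values derive from bidirectional curve fitting with DMSO serving as negative control. Total protein by SRB staining in parallel wells flagged overt cytotoxicity.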

[6] = read-out: Urokinase-type plasminogen activator receptor (uPAR), PLAUR (gene 5329); assay: BSK_BE3C_uPAR: BioMAP Diversity Plus: BE3C Assay for Urokinase-type plasminogen activator receptor (uPAR) Biomarker Activity (AID 2283039); conditions: primary human bronchial epithelial cells; actives raise or lower the signal
How it was run: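 Steps: dose human primary bronchial epithelial cells, incubate 24 h, measure uPAR by ELISA, then fit gain- or loss-of-signal response bidirectionally relative to DMSO.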

[7] = read-out: Interleukin-6 (IL6), IL6 (gene 3569); assay: BSK_CASM3C_IL6: BioMAP Diversity Plus: CASM3C Assay for Interleukin-6 (IL6) Biomarker Activity for (AID 2283040); conditions: primary human coronary artery smooth muscle cells; actives raise or lower the signal
[8] = read-out: Tissue plasminogen activator (tPA), PLAT (gene 5327); assay: BSK_BE3C_tPA: BioMAP Diversity Plus: BE3C Assay for Tissue plasminogen activator (tPA) Biomarker Activity (AID 2283041); conditions: primary human bronchial epithelial cells; actives raise or lower the signal
How it was run: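 Gain- or loss-of-signal in tPA, measured by ELISA, derived by bidirectional fitting against DMSO. Cells: human primary bronchial epithelial; read at 24 h after chemical dosing.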

[9] = read-out: Interleukin-8 (IL8), CXCL8 (gene 3576); assay: BSK_CASM3C_IL8: BioMAP Diversity Plus: CASM3C Assay for Interleukin-8 (IL8) Biomarker Activity (AID 2283042); conditions: primary human coronary artery smooth muscle cells; actives raise or lower the signal;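 further: IL-8 protein level quantified by ELISA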
[10] = read-out: Human Leukocyte Antigen - DR isotype (HLADR), HLA-DRA (gene 3122); assay: BSK_CASM3C_HLADR: BioMAP Diversity Plus: CASM3C Assay for Human Leukocyte Antigen - DR isotype (HLADR) Biomarker Activity (AID 2283043); conditions: primary human coronary artery smooth muscle cells; actives raise or lower the signal;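 further: cell-surface HLA-DR protein level quantified by ELISA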
[11] = read-out: Macrophage colony-stimulating factor (MCSF), CSF1 (gene 1435); assay: BSK_CASM3C_MCSF: BioMAP Diversity Plus: CASM3C Assay for Macrophage colony-stimulating factor (MCSF) Biomarker Activity (AID 2283044); conditions: primary human coronary artery smooth muscle cells; actives raise or lower the signal;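 further: M-CSF protein amount quantified by ELISA after 24 h exposure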
[12] = read-out: Low-density lipoprotein receptor (LDLR), LDLR (gene 3949); assay: BSK_CASM3C_LDLR: BioMAP Diversity Plus: CASM3C Assay for Low-density lipoprotein receptor (LDLR) Biomarker Activity (AID 2283045); conditions: primary human coronary artery smooth muscle cells; actives raise or lower the signal;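 further: LDLR protein level on the cell surface quantified by ELISA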
[13] = read-out: Monocyte Chemoattractant Protein-1 (MCP1), CCL2 (gene 6347); assay: BSK_CASM3C_MCP1: BioMAP Diversity Plus: CASM3C Assay for Monocyte Chemoattractant Protein-1 (MCP1) Biomarker Activity (AID 2283046); conditions: primary human coronary artery smooth muscle cells; actives raise or lower the signal;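 further: MCP-1 level quantified by ELISA 24 h after dosing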
[14] = BSK_CASM3C_Proliferation: Cell Proliferation Assessment in the BioMAP Diversity Plus: CASM3C Assay (AID 2283047); conditions: primary human coronary artery smooth muscle cells;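 further: sulforhodamine B total protein stain as relative cell number at 560 nm; sub-confluent cells exposed 48 h before staining; fitted both ways against DMSO so gain or loss of cell number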
[15] = read-out: Monokine induced gamma interferon (MIG), CXCL9 (gene 4283); assay: BSK_CASM3C_MIG: BioMAP Diversity Plus: CASM3C Assay for Monokine induced gamma interferon (MIG) Biomarker Activity (AID 2283048); conditions: primary human coronary artery smooth muscle cells; actives raise or lower the signal;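 further: MIG protein level measured by ELISA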
[16] = read-out: serum amyloid A (SAA), SAA1 (gene 6288); assay: BSK_CASM3C_SAA: BioMAP Diversity Plus: CASM3C Assay for serum amyloid A (SAA) Biomarker Activity (AID 2283049); conditions: primary human coronary artery smooth muscle cells; actives raise or lower the signal;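 further: SAA protein level quantified by ELISA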
[17] = BSK_CASM3C_SRB: Viability Assessment in the BioMAP Diversity Plus: CASM3C Assay (AID 2283050); conditions: primary human coronary artery smooth muscle cells;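 further: total protein by SRB staining as cytotoxicity measure in parallel cultures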
[18] = read-out: Thrombomodulin, THBD (gene 7056); assay: BSK_CASM3C_Thrombomodulin: BioMAP Diversity Plus: CASM3C Assay for Thrombomodulin Biomarker Activity (AID 2283051); conditions: primary human coronary artery smooth muscle cells; actives raise or lower the signal;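 further: thrombomodulin protein level measured by ELISA 24 h after dosing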
[19] = read-out: Tissue Factor, F3 (gene 2152); assay: BSK_CASM3C_TissueFactor: BioMAP Diversity Plus: CASM3C Assay for Tissue Factor Biomarker Activity (AID 2283052); conditions: primary human coronary artery smooth muscle cells; actives raise or lower the signal;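 further: cell surface tissue factor protein level read by ELISA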
[20] = read-out: Interferon-gamma inducible Protein 10 (IP10), CXCL10 (gene 3627); assay: BSK_hDFCGF_IP10: BioMAP Diversity Plus: hDFCGF Assay for Interferon-gamma inducible Protein 10 (IP10) Biomarker Activity (AID 2283053); conditions: primary human foreskin fibroblasts; actives raise or lower the signal
How it was run: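 Cells: human dermal foreskin fibroblasts. Exposure: 24 h post-dosing. Detection: IP-10 ELISA, with values expressed against DMSO controls and fitted in both directions.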

Measured: AC50

CC(Cl)(Cl)C(=O)O
inactive: all assays above

O=[N+]([O-])c1ccccc1
inactive: all assays above

Cc1c([N+](=O)[O-])cc2c(c1[N+](=O)[O-])C(C)(C)CC2(C)C
active: [1] 20 µM | [3] 13.5 µM | [4] 5 µM | [6] 16.1 µM | [8] 10.6 µM | [10] 1.74 µM | [11] 0.378 µM | [12] 5.44 µM | [18] 7.74 µM
inactive: all other assays above

CCC(C)(C)c1ccc(O)cc1
inactive: all assays above

CCOP(=S)(OCC)SCn1nnc2ccccc2c1=O
active: [12] 32.3 µM | [14] 20 µM
inactive: all other assays above

COCCOCCO
inactive: all assays above

Cc1cccc(N)c1
inactive: all assays above
